Usually AC50 stands for the concentration at which the activity in the assay is half-maximal.

Data on three compounds can be found in PubChem BioAssay (EPA / NIEHS).

Holding throughout (settings): mRNA level, 48 h; actives raise or lower the signal
Read-out in experiment [1]: Bcl-2 (BAX) gene, BAX (gene 581)
Nature of the experiment: LTEA_HepaRG_BAX: Life Technologies and Expression Analysis (LTEA) Assay for Bcl-2 (BAX) gene using HepaRG (AID 2283470). In a few lines: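 Human HepaRG cells treated in duplicate for 48 h across eight concentrations (max 100 uM, 0.5% DMSO); BAX expression measured by qRT-PCR.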

Read-out in experiment [2]: adenosine kinase (ADK) gene, ADK (gene 132)
Nature of the experiment: LTEA_HepaRG_ADK: Life Technologies and Expression Analysis (LTEA) Assay for adenosine kinase (ADK) gene using HepaRG (AID 2283471). The procedure, abridged: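 HepaRG (human liver), 48 h chemical exposure, 8-pt half-log series, top 100 uM, 0.5% DMSO vehicle. Readout: ADK mRNA by qRT-PCR vs housekeeping genes; bidirectional curve fit relative to DMSO baseline.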

Read-out in experiment [3]: Alpha-fetoprotein (AFP) gene, AFP (gene 174)
As to the kind of experiment: LTEA_HepaRG_AFP: Life Technologies and Expression Analysis (LTEA) Assay for Alpha-fetoprotein (AFP) gene using HepaRG (AID 2283472). The procedure, abridged:
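Measures AFP mRNA change in HepaRG after 48 h chemical exposure (8 half-log concentrations, highest 100 uM, 0.5% DMSO). Fold change relative to DMSO, fitted in both directions.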

Read-out in another experiment: BCL2L11 (gene 10018)
As to the kind of experiment: LTEA_HepaRG_BCL2L11: Life Technologies and Expression Analysis (LTEA) Assay for Bcl-2 (BCL2L11) gene using HepaRG (AID 2283473). In a few lines: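 HepaRG, 48 h exposure, 8-pt half-log series from 100 uM in 0.5% DMSO, duplicates; qRT-PCR (Fluidigm TaqMan) for BCL2L11, housekeeping-normalized; bidirectional curve fit relative to DMSO baseline.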

Read-out in experiment [4]: Apolipoprotein A-V (APOA5) gene, APOA5 (gene 116519)
Nature of the experiment: LTEA_HepaRG_APOA5: Life Technologies and Expression Analysis (LTEA) Assay for Apolipoprotein A-V (APOA5) gene using HepaRG (AID 2283474). The procedure, abridged:
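HepaRG, 48 h chemical exposure in serum-free induction medium, 8-pt half-log series (top 100 uM), 0.5% DMSO vehicle, duplicates. Readout: APOA5 mRNA by qRT-PCR, housekeeping-normalized; bidirectional fit vs DMSO baseline.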

Read-out in experiment [5]: Apoptosis regulator Bcl-2 (Homo sapiens) (UniProt P10415)
Nature of the experiment: LTEA_HepaRG_BCL2: Life Technologies and Expression Analysis (LTEA) Assay for Bcl-2 gene using HepaRG (AID 2283475). The procedure, abridged: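 Each chemical was tested in duplicate on HepaRG cultures held in serum-free induction medium for 48 h, highest concentration 100 uM with half-log dilutions. Transcript levels came from multiplexed qRT-PCR, normalised to housekeeping genes; activity was scored in either direction relative to DMSO.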

Read-out in experiment [6]: Bcl-2 (BID) gene, BID (gene 637)
Nature of the experiment: LTEA_HepaRG_BID: Life Technologies and Expression Analysis (LTEA) Assay for Bcl-2 (BID) gene using HepaRG (AID 2283476). In a few lines: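 Assay used HepaRG hepatic cells treated 48 h in serum-free medium with half-log dilutions from 100 uM. Endpoint: BID mRNA, qRT-PCR, normalized to ACTB/GAPDH/POLR2A.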

Read-out in a further experiment: Caspase-3 (Homo sapiens) (UniProt P42574)
As to the kind of experiment: LTEA_HepaRG_CASP3: Life Technologies and Expression Analysis (LTEA) Assay for cysteine-aspartic acid protease (CASP3) using HepaRG (AID 2283477). In a few lines: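 HepaRG, 48 h exposure, 8 conc. (top 100 uM, half-log steps, duplicate), 0.5% DMSO vehicle; qRT-PCR of CASP3 transcript, housekeeping-normalised (ACTB/GAPDH/POLR2A); bidirectional curve fit vs DMSO baseline.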

Read-out in experiment [7]: Cytochrome P450 (CYP24A1), CYP24A1 (gene 1591)
Nature of the experiment: LTEA_HepaRG_CYP24A1: Life Technologies and Expression Analysis (LTEA) Assay for Cytochrome P450 (CYP24A1) using HepaRG (AID 2283478). The procedure, abridged: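 qRT-PCR read-out: CYP24A1 transcript levels normalized to three housekeeping genes, bidirectional curve fits against 0.5% DMSO baseline. Human HepaRG cells treated 48 h with chemicals at eight concentrations from 100 uM in half-log steps.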

Read-out in experiment [8]: Cytochrome P450 (CYP1A2), CYP1A2 (gene 1544)
As to the kind of experiment: LTEA_HepaRG_CYP1A2: Life Technologies and Expression Analysis (LTEA) Assay for Cytochrome P450 (CYP1A2) using HepaRG (AID 2283479). In a few lines: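 HepaRG, 48 h exposure, top 100 uM, half-log 8-pt, 0.5% DMSO vehicle, duplicates. Readout: TaqMan qRT-PCR of CYP1A2 mRNA, housekeeping-normalized (ACTB/GAPDH/POLR2A). Gain/loss fit relative to DMSO baseline.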

Read-out in experiment [9]: cysteine-aspartic acid protease (CASP8), CASP8 (gene 841)
Nature of the experiment: LTEA_HepaRG_CASP8: Life Technologies and Expression Analysis (LTEA) Assay for cysteine-aspartic acid protease (CASP8) using HepaRG (AID 2283480). The procedure, abridged: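 CASP8 transcript measured by TaqMan qRT-PCR with ACTB/GAPDH/POLR2A normalization, after 48 h chemical exposure of HepaRG cells in serum-free induction medium. Eight concentrations, top 100 uM, half-log steps, 0.5% DMSO vehicle; fits in both directions versus DMSO.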

Read-out in experiment [10]: Cytochrome P450 (CYP2B6), CYP2B6 (gene 1555)
Nature of the experiment: LTEA_HepaRG_CYP2B6: Life Technologies and Expression Analysis (LTEA) Assay for Cytochrome P450 (CYP2B6) using HepaRG (AID 2283481). The procedure, abridged: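 Read-out is CYP2B6 mRNA by TaqMan qRT-PCR, normalized to three housekeeping genes and fitted bidirectionally against 0.5% DMSO baseline. Human HepaRG cells received test chemicals for 48 h, top concentration 100 uM, half-log dilutions.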

Read-out in experiment [11]: Cytochrome P450 2C19 (Homo sapiens) (UniProt P33261)
Nature of the experiment: LTEA_HepaRG_CYP2C19: Life Technologies and Expression Analysis (LTEA) Assay for CYP2C19 using HepaRG (AID 2283482). In a few lines: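 HepaRG, 48 h chemical exposure, 8-pt half-log series from 100 uM in 0.5% DMSO, duplicates. Readout: CYP2C19 mRNA by TaqMan qRT-PCR, housekeeping-normalized. Bidirectional fit vs DMSO baseline; phenobarbital 1mM as induction control.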

Read-out in a further experiment: CYP2C8 (gene 1558)
Nature of the experiment: LTEA_HepaRG_CYP2C8: Life Technologies and Expression Analysis (LTEA) Assay for CYP2C8 using HepaRG (AID 2283483). In a few lines: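 CYP2C8 expression measured by TaqMan qRT-PCR and normalized to three housekeeping genes. HepaRG cultures were treated for 48 h with an eight-point half-log series topping at 100 uM, vehicle 0.5% DMSO, duplicates; fitted both directions against DMSO.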

Read-out in the next experiment: CYP2C9 (gene 1559)
As to the kind of experiment: LTEA_HepaRG_CYP2C9: Life Technologies and Expression Analysis (LTEA) Assay for CYP2C9 using HepaRG (AID 2283484). In a few lines:
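CYP2C9 transcript level, quantified by TaqMan qRT-PCR against three housekeeping genes, was fitted bidirectionally relative to 0.5% DMSO. HepaRG cultures were treated 48 h, in duplicate, at eight half-log concentrations topping at 100 uM.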

Read-out in another experiment: CYP2E1 (gene 1571)
Nature of the experiment: LTEA_HepaRG_CYP2E1: Life Technologies and Expression Analysis (LTEA) Assay for CYP2E1 using HepaRG (AID 2283485). In a few lines: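 Assay uses 48 h exposure of HepaRG hepatic cells, eight concentrations to 100 uM. Expression of CYP2E1 is quantified by TaqMan qRT-PCR with ACTB, GAPDH and POLR2A normalization; curves fitted in both directions relative to vehicle.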

Read-out in experiment [12]: Pro-epidermal growth factor (Homo sapiens) (UniProt P01133)
As to the kind of experiment: LTEA_HepaRG_EGF: Life Technologies and Expression Analysis (LTEA) Assay for Epidermal growth factor (EGF) using HepaRG (AID 2283489). The procedure, abridged: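 qRT-PCR readout of EGF transcript after 48 h chemical exposure of HepaRG cells; eight concentrations from 100 uM down in half-log steps, duplicate wells, 0.5% DMSO vehicle. Bidirectional curve fitting against DMSO baseline.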

Read-out in the next experiment: CYP4A11 (gene 1579)
Nature of the experiment: LTEA_HepaRG_CYP4A11: Life Technologies and Expression Analysis (LTEA) Assay for CYP4A11 using HepaRG (AID 2283486). The procedure, abridged: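 CYP4A11 transcript levels were quantified by TaqMan qRT-PCR after HepaRG human liver cells were treated for 48 hours with test chemicals (top 100 uM, half-log dilutions, 0.5% DMSO). Gain or loss of signal was fitted relative to DMSO.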

Read-out in experiment [13]: Cytochrome P450 3A4 (Homo sapiens) (UniProt P08684)
Nature of the experiment: LTEA_HepaRG_CYP3A4: Life Technologies and Expression Analysis (LTEA) Assay for CYP3A4 using HepaRG (AID 2283487). In a few lines:
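CYP3A4 transcript measured by TaqMan qRT-PCR and normalized to three housekeeping genes after 48 h chemical exposure of human HepaRG cells. Top concentration 100 uM, half-log steps, 0.5% DMSO vehicle; gain or loss fitted against DMSO baseline.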

Read-out in experiment [14]: DNA damage-inducible transcript 3 (DDIT3), DDIT3 (gene 1649)
Nature of the experiment: LTEA_HepaRG_DDIT3: Life Technologies and Expression Analysis (LTEA) Assay for DNA damage-inducible transcript 3 (DDIT3) using HepaRG (AID 2283488). In a few lines:
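Eight-point concentration-response (100 uM highest, half-log dilutions) in HepaRG, 48 h, duplicate wells. Endpoint: qRT-PCR mRNA, normalized (ACTB, GAPDH, POLR2A), bidirectional fitting with DMSO as baseline.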

The structures appear in SMILES notation. Activity calls are given as the source filed them. How the source made its calls: active means hit-call score of the fitted dose curve at least 0.9, where 1 is the maximum; inactive means score below 0.9.

Sequence of Cytochrome P450 2C19 (Homo sapiens) (P33261 whole entry, looked up): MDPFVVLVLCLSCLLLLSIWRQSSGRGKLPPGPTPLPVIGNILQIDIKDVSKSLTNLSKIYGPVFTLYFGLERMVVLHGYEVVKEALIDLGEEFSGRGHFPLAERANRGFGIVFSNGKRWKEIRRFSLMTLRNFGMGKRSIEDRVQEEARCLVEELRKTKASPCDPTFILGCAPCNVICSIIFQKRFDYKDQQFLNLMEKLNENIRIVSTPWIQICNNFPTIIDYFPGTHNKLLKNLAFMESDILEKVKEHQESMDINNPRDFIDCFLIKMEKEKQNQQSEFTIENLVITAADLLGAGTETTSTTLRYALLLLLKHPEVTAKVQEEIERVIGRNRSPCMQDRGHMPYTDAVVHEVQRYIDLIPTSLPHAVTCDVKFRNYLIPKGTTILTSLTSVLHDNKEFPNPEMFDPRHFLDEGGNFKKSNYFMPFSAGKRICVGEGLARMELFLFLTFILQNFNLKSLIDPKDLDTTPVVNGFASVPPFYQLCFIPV
Sequence of Apoptosis regulator Bcl-2 (Homo sapiens) (P10415 whole entry, looked up): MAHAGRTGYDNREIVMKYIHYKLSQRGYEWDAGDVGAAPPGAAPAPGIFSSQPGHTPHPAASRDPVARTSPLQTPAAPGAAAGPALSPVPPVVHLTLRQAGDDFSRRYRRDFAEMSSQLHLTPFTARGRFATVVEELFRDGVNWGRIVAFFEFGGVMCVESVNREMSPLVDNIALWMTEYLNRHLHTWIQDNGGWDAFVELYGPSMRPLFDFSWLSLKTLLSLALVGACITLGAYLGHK
Sequence of Caspase-3 (Homo sapiens) (P42574 whole entry, looked up): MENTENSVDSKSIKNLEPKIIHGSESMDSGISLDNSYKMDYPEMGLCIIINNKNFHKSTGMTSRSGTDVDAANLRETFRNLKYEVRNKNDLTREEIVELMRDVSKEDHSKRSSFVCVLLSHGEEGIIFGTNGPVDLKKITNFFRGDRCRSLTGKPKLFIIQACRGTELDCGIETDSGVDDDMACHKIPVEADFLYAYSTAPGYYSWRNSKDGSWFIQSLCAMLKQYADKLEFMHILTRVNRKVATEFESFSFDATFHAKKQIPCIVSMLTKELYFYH
Sequence of Cytochrome P450 3A4 (Homo sapiens) (P08684 whole entry, looked up): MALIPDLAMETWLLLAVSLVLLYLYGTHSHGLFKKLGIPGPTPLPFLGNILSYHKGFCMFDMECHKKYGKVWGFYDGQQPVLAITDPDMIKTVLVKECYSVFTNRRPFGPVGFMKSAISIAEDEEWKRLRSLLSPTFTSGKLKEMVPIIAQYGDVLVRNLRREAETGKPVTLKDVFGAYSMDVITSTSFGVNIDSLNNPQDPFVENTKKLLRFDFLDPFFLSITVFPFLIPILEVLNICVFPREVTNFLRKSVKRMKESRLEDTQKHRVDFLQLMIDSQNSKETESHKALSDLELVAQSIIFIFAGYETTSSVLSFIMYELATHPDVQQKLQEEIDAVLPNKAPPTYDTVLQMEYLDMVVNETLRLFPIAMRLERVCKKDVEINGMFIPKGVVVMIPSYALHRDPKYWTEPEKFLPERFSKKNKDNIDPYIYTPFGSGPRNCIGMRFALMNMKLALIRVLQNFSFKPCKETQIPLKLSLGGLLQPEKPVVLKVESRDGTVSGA

Consider `CCCCCCC(C=O)=Cc1ccccc1`, for which the compound was classed as inactive (in experiment [1]; in [2]; in experiment [3]; with BCL2L11 (gene 10018); in experiment [4]; in experiment [5]). Further, the result (in [6]; with Caspase-3 (Homo sapiens); in experiment [7]; in experiment [8]; in experiment [9]; in experiment [11]) was inactive. In addition, the call (in the experiment with CYP2C8 (gene 1558); in the experiment with CYP2C9 (gene 1559); with CYP2E1 (gene 1571); in experiment [12]) was inactive. The AC50 in experiment [10] is 15.9 µM (active).
As to `CC(C)OC(=O)C(C)(C)Oc1ccc(C(=O)c2ccc(Cl)cc2)cc1`, the compound was called inactive (in experiment [1]; in experiment [2]; in experiment [3]; with BCL2L11 (gene 10018); in experiment [5]; with Caspase-3 (Homo sapiens)). Also, the call (in experiment [7]; in experiment [9]; in experiment [11]; with CYP2C8 (gene 1558); in the experiment with CYP2C9 (gene 1559); in the experiment with CYP2E1 (gene 1571)) was inactive. In addition, the call in experiment [13] and in experiment [12] was inactive. Besides, the AC50 is 0.0422 µM (active) in experiment [6], 28.1 µM (active) in [8], 63.3 µM (active) in [10] and 3.85 µM (active) with CYP4A11 (gene 1579).
On to `CCN(CC)CCOc1ccc(C(=C(Cl)c2ccccc2)c2ccccc2)cc1`, for which the result (in [1]; in experiment [2]; in [5]; in experiment [6]; with Caspase-3 (Homo sapiens); in [7]) was inactive. Further, the outcome (in experiment [8]; in experiment [9]; in experiment [11]; in the experiment with CYP2C8 (gene 1558); in [13]; in experiment [12]) was inactive. Further, the AC50 is 17.9 µM (active) in [3]; 76.5 µM (active) with BCL2L11 (gene 10018); 3.32 µM (active) in [10]; 80.9 µM (active) in the experiment with CYP2C9 (gene 1559); 14.6 µM (active) with CYP2E1 (gene 1571); 19.3 µM (active) with CYP4A11 (gene 1579). In experiment [14], the AC50 was 42 µM (active).
